From the supplement of paper PMC11732987, “Enantioselective OTUD7B fragment discovery through chemoproteomics screening and high-throughput optimisation” (Communications Chemistry, 2025)

Legend:
Assay in all cases: log2 ratio of Biotin-Ahx-Ub-VS probe labelling (fragment/DMSO); higher = less target engagement (more negative = stronger competition), active = hit call of the paper (q ≤ 0.05, log2 ratio ≤ -1)
Conditions in all cases: compound concentration: 200 uM; treatment time: 3 h
[1] = target: USP34 (UniProt Q70CQ2)
In short: (§1)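 HEK293T lysate, 495 µg per sample in Tris/CHAPS/IGEPAL buffer with protease inhibitors, was treated in triplicate with fragment at 200 µM or vehicle for 3 h and then with Biotin-Ahx-Ub-VS at 0.5 µM final for 1 h. Labelled DUBs were NeutrAvidin-enriched, digested with LysC and trypsin, and run by diaPASEF LC-MS/MS. Spectronaut label-free quantities were global-median-normalised, and values are average log2 fragment/vehicle ratios by unpaired t-test on proteins with ≥2 unique peptides.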

[2] = target: T1, USP36 (UniProt Q9P275)
T1 sequence (whole entry): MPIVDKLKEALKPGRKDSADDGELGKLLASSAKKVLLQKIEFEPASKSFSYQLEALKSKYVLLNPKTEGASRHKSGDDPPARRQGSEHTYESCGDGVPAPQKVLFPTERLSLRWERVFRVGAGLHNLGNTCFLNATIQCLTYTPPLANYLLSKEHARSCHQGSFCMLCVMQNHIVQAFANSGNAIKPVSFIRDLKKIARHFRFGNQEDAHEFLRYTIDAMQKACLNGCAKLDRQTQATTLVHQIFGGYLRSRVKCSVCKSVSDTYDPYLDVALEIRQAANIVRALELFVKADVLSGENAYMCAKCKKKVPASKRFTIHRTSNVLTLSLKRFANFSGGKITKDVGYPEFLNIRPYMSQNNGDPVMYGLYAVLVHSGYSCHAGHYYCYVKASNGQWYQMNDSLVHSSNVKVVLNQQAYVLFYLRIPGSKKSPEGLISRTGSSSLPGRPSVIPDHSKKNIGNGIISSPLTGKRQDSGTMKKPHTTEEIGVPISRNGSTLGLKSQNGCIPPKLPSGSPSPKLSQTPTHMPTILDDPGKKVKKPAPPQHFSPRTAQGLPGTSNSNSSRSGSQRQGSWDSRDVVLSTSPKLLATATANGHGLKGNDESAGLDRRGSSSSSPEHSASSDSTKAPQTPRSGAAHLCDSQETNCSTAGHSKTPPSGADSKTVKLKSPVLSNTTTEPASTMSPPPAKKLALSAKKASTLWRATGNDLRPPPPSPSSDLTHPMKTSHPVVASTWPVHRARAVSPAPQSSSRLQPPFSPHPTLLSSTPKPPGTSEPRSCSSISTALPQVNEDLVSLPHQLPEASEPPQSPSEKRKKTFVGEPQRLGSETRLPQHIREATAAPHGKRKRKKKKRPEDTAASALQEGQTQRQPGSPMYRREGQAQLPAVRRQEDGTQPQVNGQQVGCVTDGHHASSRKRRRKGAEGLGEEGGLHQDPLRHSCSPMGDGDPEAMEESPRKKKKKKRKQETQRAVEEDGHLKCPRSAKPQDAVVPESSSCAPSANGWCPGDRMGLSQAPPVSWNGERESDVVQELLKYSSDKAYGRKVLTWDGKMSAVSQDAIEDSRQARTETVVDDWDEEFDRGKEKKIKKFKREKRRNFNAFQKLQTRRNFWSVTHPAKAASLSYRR
In short: as §1

[3] = target: T2, USP38 (UniProt Q8NB14)
T2 sequence (whole entry): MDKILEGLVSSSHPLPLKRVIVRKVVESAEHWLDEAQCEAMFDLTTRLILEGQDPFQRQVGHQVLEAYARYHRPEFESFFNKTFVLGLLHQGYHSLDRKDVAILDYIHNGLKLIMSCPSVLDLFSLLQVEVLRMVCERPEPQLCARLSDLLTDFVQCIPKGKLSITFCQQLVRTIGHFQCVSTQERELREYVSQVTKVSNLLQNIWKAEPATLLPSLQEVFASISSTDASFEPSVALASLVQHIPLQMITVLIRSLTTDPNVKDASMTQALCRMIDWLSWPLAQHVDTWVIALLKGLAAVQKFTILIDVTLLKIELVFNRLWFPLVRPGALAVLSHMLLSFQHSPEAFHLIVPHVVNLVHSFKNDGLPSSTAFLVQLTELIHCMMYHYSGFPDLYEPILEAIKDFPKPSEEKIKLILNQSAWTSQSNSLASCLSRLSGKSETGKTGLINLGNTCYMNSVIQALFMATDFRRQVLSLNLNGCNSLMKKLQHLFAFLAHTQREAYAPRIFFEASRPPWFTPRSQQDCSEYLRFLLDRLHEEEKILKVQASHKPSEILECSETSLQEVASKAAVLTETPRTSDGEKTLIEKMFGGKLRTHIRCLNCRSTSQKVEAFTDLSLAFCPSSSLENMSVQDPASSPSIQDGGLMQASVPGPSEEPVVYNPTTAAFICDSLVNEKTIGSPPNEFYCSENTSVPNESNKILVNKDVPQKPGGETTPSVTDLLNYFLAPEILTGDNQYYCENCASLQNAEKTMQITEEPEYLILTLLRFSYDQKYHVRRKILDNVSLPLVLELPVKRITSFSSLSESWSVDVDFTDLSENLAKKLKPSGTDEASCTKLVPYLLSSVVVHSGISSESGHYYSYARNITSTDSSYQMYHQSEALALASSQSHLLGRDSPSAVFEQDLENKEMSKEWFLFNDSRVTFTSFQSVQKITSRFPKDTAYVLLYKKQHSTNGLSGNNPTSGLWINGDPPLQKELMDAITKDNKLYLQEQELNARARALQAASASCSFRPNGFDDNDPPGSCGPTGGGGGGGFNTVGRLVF
In short: as §1

[4] = target: T3, USP39 (UniProt Q53GS9)
T3 sequence (whole entry): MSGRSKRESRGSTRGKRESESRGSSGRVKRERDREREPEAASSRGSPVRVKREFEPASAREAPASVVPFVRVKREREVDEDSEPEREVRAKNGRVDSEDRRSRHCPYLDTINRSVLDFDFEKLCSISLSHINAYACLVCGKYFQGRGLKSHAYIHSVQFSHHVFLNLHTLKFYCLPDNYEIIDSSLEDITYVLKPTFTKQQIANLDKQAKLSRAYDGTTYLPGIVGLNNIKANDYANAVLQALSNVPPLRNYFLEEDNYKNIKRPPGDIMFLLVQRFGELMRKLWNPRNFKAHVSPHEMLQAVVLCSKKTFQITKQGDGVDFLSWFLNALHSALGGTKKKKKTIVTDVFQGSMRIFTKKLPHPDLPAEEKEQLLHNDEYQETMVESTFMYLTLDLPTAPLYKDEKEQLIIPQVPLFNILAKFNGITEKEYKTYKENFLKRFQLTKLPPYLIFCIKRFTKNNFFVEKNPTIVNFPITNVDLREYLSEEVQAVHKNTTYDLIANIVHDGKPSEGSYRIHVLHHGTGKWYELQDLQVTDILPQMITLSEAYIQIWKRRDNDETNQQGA
In short: as §1

[5] = target: T4, USP4 (UniProt Q13107)
T4 sequence (whole entry): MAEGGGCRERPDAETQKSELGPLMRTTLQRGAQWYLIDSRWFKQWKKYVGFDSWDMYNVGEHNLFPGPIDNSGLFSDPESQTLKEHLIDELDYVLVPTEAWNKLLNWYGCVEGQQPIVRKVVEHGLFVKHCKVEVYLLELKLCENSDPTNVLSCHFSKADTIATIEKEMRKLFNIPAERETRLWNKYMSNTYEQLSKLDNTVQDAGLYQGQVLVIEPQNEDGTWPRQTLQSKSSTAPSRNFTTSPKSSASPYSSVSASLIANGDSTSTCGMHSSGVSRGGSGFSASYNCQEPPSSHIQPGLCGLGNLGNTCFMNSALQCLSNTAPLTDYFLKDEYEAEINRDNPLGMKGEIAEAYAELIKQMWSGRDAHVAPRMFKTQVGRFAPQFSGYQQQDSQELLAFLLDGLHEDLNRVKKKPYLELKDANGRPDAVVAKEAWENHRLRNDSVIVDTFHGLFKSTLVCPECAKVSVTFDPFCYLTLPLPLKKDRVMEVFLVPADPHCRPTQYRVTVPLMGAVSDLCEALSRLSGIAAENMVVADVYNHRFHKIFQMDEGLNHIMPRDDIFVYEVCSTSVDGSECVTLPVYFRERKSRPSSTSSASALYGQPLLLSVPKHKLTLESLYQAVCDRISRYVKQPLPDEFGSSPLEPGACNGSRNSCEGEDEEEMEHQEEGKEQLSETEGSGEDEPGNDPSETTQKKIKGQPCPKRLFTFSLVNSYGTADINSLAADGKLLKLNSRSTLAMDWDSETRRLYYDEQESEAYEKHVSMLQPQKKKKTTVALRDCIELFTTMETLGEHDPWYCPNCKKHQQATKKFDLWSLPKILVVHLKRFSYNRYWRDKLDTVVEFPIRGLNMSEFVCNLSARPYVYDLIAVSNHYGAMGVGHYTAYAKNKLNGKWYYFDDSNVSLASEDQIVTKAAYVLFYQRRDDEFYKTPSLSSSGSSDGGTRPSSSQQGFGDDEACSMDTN
In short: as §1

Measured: log2 ratio of Biotin-Ahx-Ub-VS probe labelling

USP34, sequence (Q70CQ2 whole entry, the tested form may be a part): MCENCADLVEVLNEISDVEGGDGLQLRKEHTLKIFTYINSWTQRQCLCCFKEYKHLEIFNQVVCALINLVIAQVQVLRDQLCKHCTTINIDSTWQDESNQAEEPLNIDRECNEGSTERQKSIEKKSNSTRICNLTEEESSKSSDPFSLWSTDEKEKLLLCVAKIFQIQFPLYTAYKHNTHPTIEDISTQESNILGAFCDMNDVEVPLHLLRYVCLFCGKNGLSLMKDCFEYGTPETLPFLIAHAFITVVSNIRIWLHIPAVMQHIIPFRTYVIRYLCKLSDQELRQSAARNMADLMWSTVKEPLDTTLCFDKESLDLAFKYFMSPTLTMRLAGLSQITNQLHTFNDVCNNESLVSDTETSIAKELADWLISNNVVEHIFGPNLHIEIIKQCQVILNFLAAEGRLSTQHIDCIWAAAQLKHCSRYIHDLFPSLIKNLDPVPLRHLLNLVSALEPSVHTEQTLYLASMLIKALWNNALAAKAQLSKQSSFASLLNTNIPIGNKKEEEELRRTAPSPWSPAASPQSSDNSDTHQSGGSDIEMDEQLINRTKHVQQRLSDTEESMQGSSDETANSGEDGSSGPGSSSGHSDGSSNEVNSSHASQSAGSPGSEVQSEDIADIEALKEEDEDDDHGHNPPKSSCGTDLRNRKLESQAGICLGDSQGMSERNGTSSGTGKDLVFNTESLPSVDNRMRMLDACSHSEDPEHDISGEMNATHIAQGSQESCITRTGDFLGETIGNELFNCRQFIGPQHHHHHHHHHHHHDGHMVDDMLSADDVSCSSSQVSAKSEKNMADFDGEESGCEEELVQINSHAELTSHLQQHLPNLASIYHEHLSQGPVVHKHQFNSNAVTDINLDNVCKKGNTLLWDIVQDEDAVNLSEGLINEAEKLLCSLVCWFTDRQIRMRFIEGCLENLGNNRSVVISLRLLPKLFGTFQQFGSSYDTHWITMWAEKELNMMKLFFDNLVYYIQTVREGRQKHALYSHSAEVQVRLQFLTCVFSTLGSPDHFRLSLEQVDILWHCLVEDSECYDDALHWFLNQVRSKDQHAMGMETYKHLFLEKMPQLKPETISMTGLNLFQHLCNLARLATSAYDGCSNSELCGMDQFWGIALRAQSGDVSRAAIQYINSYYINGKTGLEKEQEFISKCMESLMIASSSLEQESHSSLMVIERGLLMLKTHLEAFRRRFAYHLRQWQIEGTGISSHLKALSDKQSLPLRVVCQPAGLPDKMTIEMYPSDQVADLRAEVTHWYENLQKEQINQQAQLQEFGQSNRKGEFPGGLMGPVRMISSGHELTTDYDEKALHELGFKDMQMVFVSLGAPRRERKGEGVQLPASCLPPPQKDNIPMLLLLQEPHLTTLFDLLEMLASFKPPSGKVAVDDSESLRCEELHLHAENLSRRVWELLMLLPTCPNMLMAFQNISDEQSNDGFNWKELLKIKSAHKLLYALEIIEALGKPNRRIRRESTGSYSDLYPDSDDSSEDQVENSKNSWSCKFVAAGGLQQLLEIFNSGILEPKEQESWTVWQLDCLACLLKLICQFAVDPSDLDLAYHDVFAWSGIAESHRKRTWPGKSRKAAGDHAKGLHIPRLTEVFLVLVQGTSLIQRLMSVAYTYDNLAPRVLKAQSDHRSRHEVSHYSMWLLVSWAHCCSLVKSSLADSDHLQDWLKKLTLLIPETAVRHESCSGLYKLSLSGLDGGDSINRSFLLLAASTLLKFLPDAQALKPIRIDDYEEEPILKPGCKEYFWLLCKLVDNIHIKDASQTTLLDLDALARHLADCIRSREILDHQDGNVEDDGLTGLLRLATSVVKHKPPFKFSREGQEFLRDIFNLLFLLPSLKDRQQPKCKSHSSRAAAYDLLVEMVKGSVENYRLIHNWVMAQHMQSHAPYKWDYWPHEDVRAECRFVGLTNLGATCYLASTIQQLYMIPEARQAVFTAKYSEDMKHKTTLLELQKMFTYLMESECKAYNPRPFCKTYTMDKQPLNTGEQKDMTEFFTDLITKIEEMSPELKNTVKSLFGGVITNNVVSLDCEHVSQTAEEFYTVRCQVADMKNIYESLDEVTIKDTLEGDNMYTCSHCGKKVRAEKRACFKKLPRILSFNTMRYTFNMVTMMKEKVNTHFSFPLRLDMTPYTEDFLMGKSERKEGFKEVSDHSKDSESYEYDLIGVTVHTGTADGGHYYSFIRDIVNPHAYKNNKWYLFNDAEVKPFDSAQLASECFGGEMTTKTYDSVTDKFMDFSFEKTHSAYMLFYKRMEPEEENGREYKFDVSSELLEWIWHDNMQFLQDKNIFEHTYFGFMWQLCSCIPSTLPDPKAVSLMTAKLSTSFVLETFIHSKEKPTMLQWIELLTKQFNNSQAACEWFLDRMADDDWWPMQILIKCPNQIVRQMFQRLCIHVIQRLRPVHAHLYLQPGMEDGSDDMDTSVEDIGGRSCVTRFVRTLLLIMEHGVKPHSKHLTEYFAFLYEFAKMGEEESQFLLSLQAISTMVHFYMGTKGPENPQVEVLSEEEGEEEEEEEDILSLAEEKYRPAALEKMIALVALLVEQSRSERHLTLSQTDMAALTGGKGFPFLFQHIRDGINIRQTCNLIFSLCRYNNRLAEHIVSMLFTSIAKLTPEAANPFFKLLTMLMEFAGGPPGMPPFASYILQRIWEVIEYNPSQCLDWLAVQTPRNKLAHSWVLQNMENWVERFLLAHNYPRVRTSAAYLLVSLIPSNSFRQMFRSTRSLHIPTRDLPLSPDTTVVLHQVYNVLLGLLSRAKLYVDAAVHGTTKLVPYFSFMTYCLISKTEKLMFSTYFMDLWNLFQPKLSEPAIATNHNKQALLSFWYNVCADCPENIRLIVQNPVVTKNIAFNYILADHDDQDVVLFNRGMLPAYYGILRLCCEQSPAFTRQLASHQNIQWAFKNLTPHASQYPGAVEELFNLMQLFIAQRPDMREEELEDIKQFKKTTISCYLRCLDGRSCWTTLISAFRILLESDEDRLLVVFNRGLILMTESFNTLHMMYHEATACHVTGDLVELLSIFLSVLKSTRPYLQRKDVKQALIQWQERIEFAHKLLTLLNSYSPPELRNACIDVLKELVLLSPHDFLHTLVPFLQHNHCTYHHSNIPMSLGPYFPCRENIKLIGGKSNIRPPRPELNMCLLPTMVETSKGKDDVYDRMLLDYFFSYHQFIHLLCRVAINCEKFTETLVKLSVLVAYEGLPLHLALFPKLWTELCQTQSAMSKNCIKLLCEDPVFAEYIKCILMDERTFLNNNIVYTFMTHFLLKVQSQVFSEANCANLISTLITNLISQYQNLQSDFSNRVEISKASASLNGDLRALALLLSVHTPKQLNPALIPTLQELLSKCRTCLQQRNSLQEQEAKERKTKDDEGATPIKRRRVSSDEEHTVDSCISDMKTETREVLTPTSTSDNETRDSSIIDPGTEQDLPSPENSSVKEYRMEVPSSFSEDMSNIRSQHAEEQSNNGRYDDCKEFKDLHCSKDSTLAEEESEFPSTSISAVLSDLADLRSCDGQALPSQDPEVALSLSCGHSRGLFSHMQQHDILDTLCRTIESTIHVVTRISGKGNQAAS

CCN(Cc1ccc(C#N)cc1F)C(=O)CCl
inactive: [1] -0.454 | [2] -0.0792 | [3] -0.292 | [4] -0.0856 | [5] -0.105
